According to PubChem BioAssay AID1259343 (VanderVen Lab, College of Veterinary Medicine, Cornell …, 2017):
Hit rate of the full screen: of about 6,200 compounds, about 2,900 (47%) were called active. The set was probably picked from earlier hits. Some of the results follow. Unmarked numbers belong to inactive results. Rule as the data show it: active = inhibition above about 50%; inactive = the rest.

assay: Mycobacterium tuberculosis growth inhibition, primary screen (AID 1259343); conditions: inhibition: at 10 µM, stronger effect = higher value; outcome: 10 uM

| Compound | inhibition |
| --- | --- |
| Cc1ccc2[nH]cc(-c3cccc(OCC(N)=O)c3)c2c1 | 72.6% (active) |
| O=C1NC(=S)C(=Cc2ccc(-c3ccc(F)cc3)o2)S1 | 97.6% (active) |
| NC(=S)Nc1ccc(F)cc1 | 52.9% (active) |
| Cc1ccc(-c2csc(C=Cc3c(C)noc3C)n2)cc1 | 43.6% |
| CCOC(=O)c1nn(-c2ccc(C)cc2)c(=O)cc1NC(=O)C1CCCC1 | -7.9% |
| O=S(=O)(NCCC1=CCCCC1)c1cccc2nonc12 | -1.1% |
| CN(CCC(O)c1ccccc1)C(=O)c1ccc(Cl)s1 (stereo not given) | 13.2% |
| Cc1c(O)cccc1C(=O)NC1CC(=O)N(CC2CCCCC2)C1 (stereo not given) | -18.6% |
| Cc1nnc2sc(COc3ccc(Cl)cc3Cl)nn2c1=O | 78.4% (active) |
| Cc1cccc(CN2CCCC(C(=O)Nc3ccc(-c4cscn4)cc3)C2)c1 (stereo not given) | 88.8% (active) |
| FC(F)(F)c1cc(Nc2ncnc3sccc23)ccc1Br | 23.6% |
| Cc1cc(-c2nnn(CC3(O)CCCCC3)n2)ccc1F | 86.8% (active) |
| O=C(Cc1csc(NC(=O)NC2CCCCC2)n1)Nc1ccc(Oc2ccccc2)cc1 | -2.63% |
| CCCCOc1ccc(C(=O)Nc2cc(C)nn2-c2nc(C)c(C)c(=O)[nH]2)cc1 | 16.8% |
| O=C(Nc1ccc(-n2cccn2)nc1)C1CCCC(C(F)(F)F)C1 (stereo not given) | 7.71% |
| CCc1c(C)nc(-n2nc(C)cc2NC(=O)Cc2ccc(OC)c(OC)c2)[nH]c1=O | 101% (active) |
| NC(CCCc1ccccc1)c1ccccc1 (stereo not given) | 15.7% |
| Cc1cccc(-c2ccc(NC(=O)C3CCN(Cc4cnc(N(C)C)s4)CC3)cc2)c1 | 88.2% (active) |
| CCSc1nnc2c(n1)OC(c1ccc(OCc3ccccc3)cc1)Nc1ccccc1-2 (stereo not given) | 83% (active) |
| CCCNC(=O)COc1c(Cl)cc(Cl)c2ccc(C)nc12 | 72.1% (active) |
| CC(NC(=O)c1cccs1)c1ccc(C(F)(F)F)cc1 (stereo not given) | 69.9% (active) |
| CC(=O)c1ccc(C(=O)N(C)C(C)c2ccc(Cl)cc2)s1 (stereo not given) | 25.1% |
| O=C(NN=Cc1ccco1)c1cc(-c2ccc(Cl)cc2)n[nH]1 | 43.3% |
| Cc1noc(CNC(C)(C)Cc2ccc(Br)cc2)n1 | -9.14% |
| Cc1cc(C)c(C)c(S(=O)(=O)Nc2ccc(F)cc2)c1C | 31.6% |

| Compound | inhibition |
| --- | --- |
| C/C(Cl)=C\COc1cc(C)nc2ccc(Br)cc12 | 99.8% (active) |
| CCC1CCc2c(sc3nc[nH]c(=O)c23)C1 (stereo not given) | 51.2% (active) |
| COc1ccccc1OC(C)c1nc(Cc2cccc(C(F)(F)F)c2)no1 (stereo not given) | 36.2% |
| CCCSc1nnnn1-c1ccc(O)cc1 | 55% (active) |
| CC1CN(c2ccc(C(=O)NC(c3ccccc3)c3ccc(Cl)cc3)cn2)CCN1 (stereo not given) | 33.2% |
| Cc1nc2c(-c3ccccc3)c[nH]n2c(=O)c1C | 23.2% |
| Cc1cc(NC(=O)C(C)(C)CCl)n(-c2nc(C)c(C)c(=O)[nH]2)n1 | 101% (active) |
| CSCCC(=O)N1CCC(C(=O)Nc2cccc(-c3cccc(Cl)c3)c2)CC1 | 88% (active) |
| Fc1ccc(CSc2ncnc3c2nnn3Cc2ccc(F)cc2)cc1 | -6.41% |
| O=C(O)COc1ccccc1-c1nc(-c2ccccc2)c(-c2ccccc2)[nH]1 | 13.8% |
| Cc1cc(C)cc(-c2n[nH]c(=S)o2)c1 | 101% (active) |
| CCCc1cccc(C)c1O | 42.4% |
| O=C(Nc1ncc(Cc2ccccc2Cl)s1)c1cnccn1 | 92.8% (active) |
| O=C(c1cccc(OC(F)F)c1)N1CCN(Cc2ccc(-c3noc(-c4ccco4)n3)cc2)CC1 | 91.3% (active) |
| O=C(NCc1ccc(Cl)s1)c1cc(COc2cccc(C(F)(F)F)c2)on1 | 82.4% (active) |
| CCCc1nnc(NC(=O)CC(=O)Nc2ccccc2C(=O)O)s1 | 9.89% |
| Cc1ccc(OCc2cc(C(=O)NCCc3ccc(C(F)(F)F)cc3)no2)cn1 | 68.3% (active) |
| CCn1c(=S)[nH]c2sc3c(c2c1=O)CCC(C)C3 (stereo not given) | 21.2% |
| Brc1ccc(NCc2cccs2)cc1 | 6.27% |
| S=c1[nH]nc(-c2cccc(Br)c2)o1 | 62.1% (active) |
| COc1cccc(Nc2ccc3c(-c4ccccc4)noc3n2)c1OC | 70.1% (active) |
| COc1ccc(CC(=O)N2CCC(c3nc(-c4ccc(C(F)(F)F)cc4)no3)CC2)cc1 | 76.9% (active) |
| Cc1cc(C(=O)O)n2nc(-c3ccc(Cl)cc3)cc2n1 | 76.7% (active) |
| CCCc1cc(NCC2CCCO2)n2nc3nc(C)cc(C)c3c2n1 (stereo not given) | 98.6% (active) |
| Cn1c(Cc2ccccc2)nn(CN2CCC3(CC2)OCCO3)c1=S | 8.21% |

| Compound | inhibition |
| --- | --- |
| CCn1c(C)c(C(=O)CN(C(=O)c2ccc(Br)cc2)C2CCCCC2)c(C)c1C(=O)OC | 22.6% |
| O=C(Cc1cccs1)N1CCC(c2nc(-c3ccc(C(F)(F)F)cc3)no2)CC1 | 67.2% (active) |
| CCc1c(C)nc(-n2nc(C)cc2NC(=O)c2cc3ccccc3o2)[nH]c1=O | -38.5% |
| O=C(NS(=O)(=O)Cc1ccccc1)c1sccc1C1CC1 | 10.6% |
| O=C(CCl)Nc1ccc(N2CCCCCC2)cc1 | 21.1% |
| Cc1ccc(F)c(OCC2CN(CC(C)O)CCO2)c1 (stereo not given) | 102% (active) |
| CCN(CC)S(=O)(=O)c1cccc(S(=O)(=O)c2ccc(Cl)c(Cl)c2)c1 | 1.03% |
| O=C(CCl)N1CCN(c2ccccc2F)CC1 | 97.1% (active) |
| CCc1c(C)nc(-n2nc(C)cc2NC(=O)c2cccc(C)c2)[nH]c1=O | 101% (active) |
| C=CCn1c(SCCC#N)nc2sc3c(c2c1=O)CCCC3 | 80.7% (active) |
| CC(=O)Nc1ccc(/C=C2\C(=O)c3c(O)ccc(Cl)c3C2C)cc1 (stereo not given) | 28.3% |
| Cc1ccc2c(c1)-c1c(s[s+]c1SCC(=O)c1ccccc1)C(C)(C)N2 | 18.9% |
| COc1ccc(C(C)NCC(O)COc2ccc(Cl)cc2Cl)cc1F (stereo not given) | 41.6% |
| c1ccc2[nH]c(CCC3CCCCC3)nc2c1 | -43.3% |
| CC(C)(CNC(=O)CCc1ccco1)c1ccc(Br)cc1 | 11.2% |
| COc1ccc(C(C)NC(=O)c2ccco2)cc1F (stereo not given) | 15.9% |
| Fc1ccc(Cn2nnc3c(SCc4cccc(F)c4)ncnc32)cc1 | 73.3% (active) |
| CCC(Sc1ncnc2c1nnn2-c1ccc(OC)cc1)C(=O)OC (stereo not given) | -33.3% |
| COC(=O)c1sc(NC(=O)CCCl)c(C(=O)OC)c1C | 101% (active) |
| O=C(Nc1ccc(Oc2cccnc2)cc1)C1CCN(Cc2cc(Cl)ccc2O)CC1 | 77.8% (active) |
| CC(C)c1csc(C2CCN(C(=O)CCc3ccsc3)CC2)n1 | 83.6% (active) |
| O=C(NCCc1ccco1)c1ccc(C2SCCS2)cc1 | 77.9% (active) |
| Cc1ccc(CN(C)C(=O)c2cc(Br)c[nH]2)o1 | 44.1% |
| CN(Cc1ccc2nonc2c1)Cc1nc(-c2ccc3c(c2)OCO3)no1 | 13.7% |
| COc1ccccc1Oc1cc(Cl)ncn1 | 53.5% (active) |

| Compound | inhibition |
| --- | --- |
| CCOC(=O)c1sc(N)c(C(=O)OCC)c1C | 32.7% |
| Cc1nc(-c2c[nH]c(C(=O)N(C)C3CCC(C)CC3)c2)cs1 (stereo not given) | 29.5% |
| CC(=O)C1=NN(c2ccccc2)C2C(=O)N(c3ccc(Br)cc3)C(=O)C12 (stereo not given) | 14.1% |
| O=S(=O)(Nc1ccc(F)c(Cl)c1)c1ccc(Cl)s1 | 52.7% (active) |
| Cc1cc(=O)[nH]c(-n2nc(C)cc2NC(=O)C23CC4CC(CC(C4)C2)C3)n1 | 99.3% (active) |
| CCOc1cc(C=NNc2nc(C)cs2)ccc1OC | 72% (active) |
| COC(=O)CN1C(c2ccc(OC)cc2)=Nc2ccc(Br)cc2C1c1ccccc1 (stereo not given) | 29.4% |
| CCOc1cccc(OCCCOc2ccc(Cl)cc2C)c1 | 82.3% (active) |
| c1ccc(CCC2CCN(Cc3nc(COc4ccccc4)no3)CC2)cc1 | inactive |
| Fc1ccccc1-c1nc(-c2ccc(Br)o2)no1 | 28.8% |
| CCOC(=O)c1nn(-c2ccc(OCC)cc2)c2nnc(Cc3cccnc3)c(=O)n12 | -11.2% |
| Cc1cccc2nc(COc3ccc4ccccc4c3Br)cn12 | 41.5% |
| COc1cccc(-c2ccccc2NC(=O)C2CCN(Cc3cc4ccccc4[nH]3)CC2)c1 | 17.3% |
| Cc1cccc(NC(=O)/C=C/C2=C(Cl)c3ccccc3S2(=O)=O)c1C | 102% (active) |
| CNC(=O)NC(=O)CCSC(C)c1nc(-c2ccc(C)c(F)c2)no1 (stereo not given) | 91.8% (active) |
| Cc1ccc(-c2cnc(C(O)c3cc(C)cc(C)c3)[nH]2)cc1 (stereo not given) | 61.7% (active) |
| Cc1ccc(OCCN(C)c2ccccc2)cn1 | -0.64% |
| COC(=O)C1=C(C(=O)OC)SC(=C2C(=S)C(C)(C)Nc3ccccc32)S1 | 27.1% |
| O=C(/C=C/C(=O)Oc1ccccc1C(=O)O)Oc1ccccc1C(=O)O | 26.7% |
| CCc1cc(=O)[nH]c(-n2nc(C)cc2NC(=O)c2cccc3ccccc23)n1 | 13.9% |
| CCc1cc(OCCCCn2cnc3ccccc3c2=O)ccc1Cl | 64.6% (active) |
| Fc1ccc(-c2cc(CNc3nccc(C4CCCC4)n3)no2)cc1 | 44.8% |
| CCOC(=O)C(C)Sc1ncnc2c1nnn2-c1ccc(F)cc1 (stereo not given) | 60% (active) |
| CCc1ccc(CNC(=O)c2cc(C)sc2C)s1 | 54.8% (active) |
| NS(=O)(=O)c1ccc(N2CCN(c3cccc(Cl)c3)CC2)nc1 | 52.9% (active) |
